What all share (details): mRNA level, 48 h; actives raise or lower the signal
Read-out in experiment [1]: Interleukin 6 Receptor (IL6R), IL6R (gene 3570)
The experiment is described as follows: LTEA_HepaRG_IL6R: Life Technologies and Expression Analysis (LTEA) Assay for Interleukin 6 Receptor (IL6R) using HepaRG (AID 2283510).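 As to AC50: TaqMan qRT-PCR signal normalized to ACTB GAPDH and POLR2A housekeeping genes.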 The method in brief:
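Concentration-response in human liver HepaRG cells: eight concentrations from 100 uM downward by half-logs, 48 h exposure, 0.5% DMSO vehicle. IL6R mRNA change measured by qRT-PCR and fitted in both directions relative to vehicle.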

Read-out in experiment [2]: Potassium channel subfamily K member 1 (KCNK1), KCNK1 (gene 3775)
The experiment is described as follows: LTEA_HepaRG_KCNK1: Life Technologies and Expression Analysis (LTEA) Assay for Potassium channel subfamily K member 1 (KCNK1) using HepaRG (AID 2283511). The gist of the method: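 Differentiated human HepaRG cells in serum-free induction medium were exposed in duplicate for 48 h to 8 half-log concentrations up to 100 uM in 0.5% DMSO. KCNK1 mRNA was measured by TaqMan qRT-PCR, normalized to ACTB, GAPDH and POLR2A, and fitted bidirectionally versus DMSO.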

Read-out in experiment [3]: Keratin 19 (KRT19), KRT19 (gene 3880)
The experiment is described as follows: LTEA_HepaRG_KRT19: Life Technologies and Expression Analysis (LTEA) Assay for Keratin 19 (KRT19) using HepaRG (AID 2283512). The method in brief:
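Differentiated HepaRG cells in serum-free induction medium, exposed 48 h in duplicate to 8 half-log concentrations up to 100 uM in 0.5% DMSO. KRT19 mRNA by qRT-PCR, normalized to ACTB, GAPDH, POLR2A; bidirectional fit vs DMSO.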

Read-out in experiment [4]: JUN Transcription Factor, JUN (gene 3725)
As to the kind of experiment: LTEA_HepaRG_JUN: Life Technologies and Expression Analysis (LTEA) Assay for JUN Transcription Factor using HepaRG (AID 2283513). The method in brief: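 Human HepaRG liver cells receive test chemicals in 0.5% DMSO for 48 h across an eight-point range topping at 100 uM. Expression changes in JUN are scored in both directions against the DMSO vehicle.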

Read-out in experiment [5]: Lipase C (LIPC), LIPC (gene 3990)
As to the kind of experiment: LTEA_HepaRG_LIPC: Life Technologies and Expression Analysis (LTEA) Assay for Lipase C (LIPC) using HepaRG (AID 2283514). The method in brief:
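Differentiated human HepaRG cells in serum-free induction medium were exposed in duplicate for 48 h to eight concentrations (top 100 uM, half-log steps, 0.5% DMSO). LIPC mRNA was quantified by TaqMan qRT-PCR, normalized to ACTB, GAPDH and POLR2A, with bidirectional fitting versus DMSO.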

Read-out in experiment [6]: Lipoprotein lipase (LPL), LPL (gene 4023)
As to the kind of experiment: LTEA_HepaRG_LPL: Life Technologies and Expression Analysis (LTEA) Assay for Lipoprotein lipase (LPL) using HepaRG (AID 2283515). The method in brief:
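Differentiated human HepaRG cells in serum-free induction medium were exposed in duplicate for 48 h to eight half-log concentrations (top 100 uM) in 0.5% DMSO. LPL mRNA was quantified by TaqMan qRT-PCR, normalized to ACTB, GAPDH and POLR2A.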

Read-out in experiment [7]: MicroRNA 122 (MIR122), gene 406906
As to the kind of experiment: LTEA_HepaRG_MIR122: Life Technologies and Expression Analysis (LTEA) Assay for MicroRNA 122 (MIR122) using HepaRG (AID 2283516). Also: the transcript read is the microRNA miR-122. The gist of the method:
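HepaRG, 48 h exposure, 8-pt half-log from 100 uM, 0.5% DMSO; TaqMan qRT-PCR; bidirectional fit vs DMSO.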

Read-out in experiment [8]: matrix metalloproteinase-10 (MMP10), MMP10 (gene 4319)
As to the kind of experiment: LTEA_HepaRG_MMP10: Life Technologies and Expression Analysis (LTEA) Assay for matrix metalloproteinase-10 (MMP10) using HepaRG (AID 2283517). The method in brief: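 HepaRG, collagen I, ~100,000 cells/well; serum-free induction medium; 48 h exposure, duplicate, 8-pt half-log to 100 uM, 0.5% DMSO. Readout: TaqMan qRT-PCR, normalized to ACTB/GAPDH/POLR2A; bidirectional fit vs DMSO.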

Read-out in a further experiment: MYC, MYC (gene 4609)
As to the kind of experiment: LTEA_HepaRG_MYC: Life Technologies and Expression Analysis (LTEA) Assay for MYC using HepaRG (AID 2283518). The gist of the method: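 Differentiated HepaRG cells exposed 48 h in serum-free induction medium to 8 concentrations (top 100 uM, half-log steps; 0.5% DMSO), duplicate. MYC mRNA measured by Fluidigm qRT-PCR, normalized to ACTB, GAPDH, POLR2A; bidirectional fit versus DMSO.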

Read-out in experiment [9]: matrix metalloproteinase-3 (MMP3), MMP3 (gene 4314)
As to the kind of experiment: LTEA_HepaRG_MMP3: Life Technologies and Expression Analysis (LTEA) Assay for matrix metalloproteinase-3 (MMP3) using HepaRG (AID 2283519). The gist of the method: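 Differentiated human HepaRG cells, plated 48 h on collagen I, were exposed in duplicate for 48 h in serum-free induction medium to eight half-log concentrations up to 100 uM in 0.5% DMSO. MMP3 mRNA was quantified by TaqMan qRT-PCR, normalised to ACTB, GAPDH and POLR2A.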

Read-out in experiment [10]: Paternally Expressed 10 (PEG10), PEG10 (gene 23089)
As to the kind of experiment: LTEA_HepaRG_PEG10: Life Technologies and Expression Analysis (LTEA) Assay for Paternally Expressed 10 (PEG10) using HepaRG (AID 2283520).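 As to AC50: PEG10 transcript by qRT-PCR normalised to ACTB GAPDH and POLR2A.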 The method in brief:
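Chemicals tested on HepaRG cells for 48 h, highest concentration 100 uM. PEG10 expression assessed by qRT-PCR relative to DMSO control.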

Read-out in experiment [11]: Protein phosphatase 2A (PPP2R4), PTPA (gene 5524)
The experiment is described as follows: LTEA_HepaRG_PPP2R4: Life Technologies and Expression Analysis (LTEA) Assay for Protein phosphatase 2A (PPP2R4) using HepaRG (AID 2283522). The method in brief: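 Gene-expression endpoint in HepaRG hepatic cells: 48 h treatment across eight half-log concentrations up to 100 uM in 0.5% DMSO. PPP2R4 mRNA by qRT-PCR, normalized to three endogenous control genes.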

Read-out in experiment [12]: Phosphatase and tensin (PTEN), PTEN (gene 5728)
The experiment is described as follows: LTEA_HepaRG_PTEN: Life Technologies and Expression Analysis (LTEA) Assay for Phosphatase and tensin (PTEN) using HepaRG (AID 2283523). The gist of the method: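 Differentiated human HepaRG cells, plated 48 h then switched to serum-free induction medium, were exposed in duplicate for 48 h to eight half-log concentrations up to 100 uM in 0.5% DMSO. PTEN mRNA measured by TaqMan qRT-PCR, normalized to ACTB/GAPDH/POLR2A, bidirectional fit versus DMSO.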

Read-out in experiment [13]: solute carrier (SLC22A1), SLC22A1 (gene 6580)
The experiment is described as follows: LTEA_HepaRG_SLC22A1: Life Technologies and Expression Analysis (LTEA) Assay for solute carrier (SLC22A1) using HepaRG (AID 2283524). The method in brief: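 Human HepaRG cells were plated 48 h, switched to serum-free induction medium, then exposed in duplicate for 48 h to 8-point half-log series from 100 uM in 0.5% DMSO. SLC22A1 mRNA measured by qRT-PCR, normalized to ACTB/GAPDH/POLR2A, fitted bidirectionally versus DMSO.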

Read-out in experiment [14]: Pyruvate Dehydrogenase Kinase 4 (PDK4), PDK4 (gene 5166)
The experiment is described as follows: LTEA_HepaRG_PDK4: Life Technologies and Expression Analysis (LTEA) Assay for Pyruvate Dehydrogenase Kinase 4 (PDK4) using HepaRG (AID 2283525). The method in brief: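 Differentiated human HepaRG cells, pre-cultured 48 h, were exposed in duplicate for 48 h in serum-free induction medium to eight half-log concentrations up to 100 uM in 0.5% DMSO. PDK4 mRNA was quantified by qRT-PCR, normalized to ACTB, GAPDH and POLR2A, bidirectional fitting versus DMSO.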

Read-out in experiment [15]: NAD(P)H dehydrogenase [quinone] 1 (NQO1), NQO1 (gene 1728)
The experiment is described as follows: LTEA_HepaRG_NQO1: Life Technologies and Expression Analysis (LTEA) Assay for NAD(P)H dehydrogenase [quinone] 1 (NQO1) using HepaRG (AID 2283526). The gist of the method: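 Human HepaRG hepatic cells received chemicals for 48 h in serum-free induction medium with 0.5% DMSO, up to 100 uM. Expression was assessed by TaqMan qRT-PCR against housekeeping controls and fitted bidirectionally against DMSO.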

Read-out in experiment [16]: Nuclear factor erythroid 2-related factor 2 (Homo sapiens) (UniProt Q16236)
The experiment is described as follows: LTEA_HepaRG_NFE2L2: Life Technologies and Expression Analysis (LTEA) Assay for Nuclear factor erythroid 2-related factor 2 (NFE2L2) Transcription Factor using HepaRG (AID 2283527).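 As to outcome: TaqMan qRT-PCR transcript level normalised to ACTB GAPDH and POLR2A housekeeping genes.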 The gist of the method: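 Differentiated human HepaRG cells in serum-free induction medium were exposed for 48 h to eight concentrations (top 100 uM, half-log dilutions, 0.5% DMSO), in duplicate. NFE2L2 mRNA was quantified by TaqMan qRT-PCR, normalized to ACTB, GAPDH and POLR2A, with bidirectional fitting versus DMSO.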

Read-out in experiment [17]: succinate dehydrogenase complex iron sulfur subunit B (SDHB), SDHB (gene 6390)
The experiment is described as follows: LTEA_HepaRG_SDHB: Life Technologies and Expression Analysis (LTEA) Assay for succinate dehydrogenase complex iron sulfur subunit B (SDHB) using HepaRG (AID 2283528). The gist of the method: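 Readout is SDHB transcript level by qRT-PCR, normalised to three housekeeping genes and fitted bidirectionally against 0.5% DMSO vehicle. Human HepaRG cells were treated for 48 h at up to 100 uM.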

Read-out in experiment [18]: Signal transducer and activator of transcription 3 (Homo sapiens) (UniProt P40763)
The experiment is described as follows: LTEA_HepaRG_STAT3: Life Technologies and Expression Analysis (LTEA) Assay for Signal transducer and activator of transcription (STAT3) using HepaRG (AID 2283529). The gist of the method:
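Differentiated human HepaRG cells in serum-free induction medium were exposed in duplicate for 48 h to eight half-log concentrations up to 100 uM in 0.5% DMSO. STAT3 mRNA was quantified by TaqMan qRT-PCR, normalized to ACTB, GAPDH and POLR2A, and fitted bidirectionally against DMSO.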

Read-out in experiment [19]: Nuclear factor NF-kappa-B p105 subunit (Homo sapiens) (UniProt P19838)
The experiment is described as follows: LTEA_HepaRG_NFKB1: Life Technologies and Expression Analysis (LTEA) Assay for Nuclear Factor Kappa B Subunit 1 (NFKB1) using HepaRG (AID 2283521).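 Also: TaqMan qRT-PCR transcript normalised to ACTB GAPDH and POLR2A housekeeping genes.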 The method in brief:
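HepaRG, 48 h exposure; 8-pt half-log series from 100 uM in 0.5% DMSO; duplicates. Readout: NFKB1 mRNA by qRT-PCR (Fluidigm arrays), housekeeping-normalized. Gain/loss fit vs DMSO baseline.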

Active and inactive are the calls of the source. The calls were made as follows: active = hit-call score of the fitted dose curve at least 0.9, where 1 is the maximum; inactive = score below 0.9.

Broadly, the AC50 is the concentration at which the activity in the assay is half-maximal.

Chain of Nuclear factor erythroid 2-related factor 2 (Homo sapiens) (Q16236 whole entry, looked up): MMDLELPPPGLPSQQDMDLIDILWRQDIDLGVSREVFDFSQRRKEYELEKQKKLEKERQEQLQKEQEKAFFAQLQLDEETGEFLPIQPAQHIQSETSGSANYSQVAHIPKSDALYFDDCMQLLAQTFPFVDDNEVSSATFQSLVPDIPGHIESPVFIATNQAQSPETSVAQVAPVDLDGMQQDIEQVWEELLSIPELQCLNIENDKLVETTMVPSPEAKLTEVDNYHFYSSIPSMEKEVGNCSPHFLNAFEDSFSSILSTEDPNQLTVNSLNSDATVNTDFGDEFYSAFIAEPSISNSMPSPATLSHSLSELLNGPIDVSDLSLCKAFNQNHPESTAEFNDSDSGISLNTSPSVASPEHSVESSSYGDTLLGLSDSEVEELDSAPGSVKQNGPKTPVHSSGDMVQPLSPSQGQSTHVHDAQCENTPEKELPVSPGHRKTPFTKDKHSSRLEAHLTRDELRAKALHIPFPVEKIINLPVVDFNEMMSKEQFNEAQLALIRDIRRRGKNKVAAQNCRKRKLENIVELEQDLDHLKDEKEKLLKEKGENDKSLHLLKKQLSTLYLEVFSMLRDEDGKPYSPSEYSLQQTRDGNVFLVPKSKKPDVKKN
Chain of Signal transducer and activator of transcription 3 (Homo sapiens) (P40763 whole entry, looked up): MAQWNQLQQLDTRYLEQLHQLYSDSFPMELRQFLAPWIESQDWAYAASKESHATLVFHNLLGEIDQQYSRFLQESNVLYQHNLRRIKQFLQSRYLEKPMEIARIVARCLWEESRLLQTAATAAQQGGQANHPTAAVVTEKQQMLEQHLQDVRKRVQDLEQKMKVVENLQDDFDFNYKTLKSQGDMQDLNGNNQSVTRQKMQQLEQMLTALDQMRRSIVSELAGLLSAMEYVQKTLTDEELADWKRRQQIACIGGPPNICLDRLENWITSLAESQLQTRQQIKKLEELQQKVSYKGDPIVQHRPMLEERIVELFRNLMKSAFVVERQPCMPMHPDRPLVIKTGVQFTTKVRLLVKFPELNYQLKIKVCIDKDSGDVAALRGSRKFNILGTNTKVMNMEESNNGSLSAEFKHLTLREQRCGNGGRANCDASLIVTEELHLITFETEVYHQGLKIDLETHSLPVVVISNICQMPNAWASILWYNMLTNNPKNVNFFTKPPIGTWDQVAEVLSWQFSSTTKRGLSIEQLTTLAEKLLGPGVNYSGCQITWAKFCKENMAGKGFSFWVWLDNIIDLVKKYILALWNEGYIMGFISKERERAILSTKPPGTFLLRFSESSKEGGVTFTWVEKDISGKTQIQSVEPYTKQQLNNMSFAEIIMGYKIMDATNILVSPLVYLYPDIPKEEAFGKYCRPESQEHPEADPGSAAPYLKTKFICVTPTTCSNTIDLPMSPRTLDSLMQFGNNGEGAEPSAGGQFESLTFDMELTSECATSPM
Chain of Nuclear factor NF-kappa-B p105 subunit (Homo sapiens) (P19838 whole entry, looked up): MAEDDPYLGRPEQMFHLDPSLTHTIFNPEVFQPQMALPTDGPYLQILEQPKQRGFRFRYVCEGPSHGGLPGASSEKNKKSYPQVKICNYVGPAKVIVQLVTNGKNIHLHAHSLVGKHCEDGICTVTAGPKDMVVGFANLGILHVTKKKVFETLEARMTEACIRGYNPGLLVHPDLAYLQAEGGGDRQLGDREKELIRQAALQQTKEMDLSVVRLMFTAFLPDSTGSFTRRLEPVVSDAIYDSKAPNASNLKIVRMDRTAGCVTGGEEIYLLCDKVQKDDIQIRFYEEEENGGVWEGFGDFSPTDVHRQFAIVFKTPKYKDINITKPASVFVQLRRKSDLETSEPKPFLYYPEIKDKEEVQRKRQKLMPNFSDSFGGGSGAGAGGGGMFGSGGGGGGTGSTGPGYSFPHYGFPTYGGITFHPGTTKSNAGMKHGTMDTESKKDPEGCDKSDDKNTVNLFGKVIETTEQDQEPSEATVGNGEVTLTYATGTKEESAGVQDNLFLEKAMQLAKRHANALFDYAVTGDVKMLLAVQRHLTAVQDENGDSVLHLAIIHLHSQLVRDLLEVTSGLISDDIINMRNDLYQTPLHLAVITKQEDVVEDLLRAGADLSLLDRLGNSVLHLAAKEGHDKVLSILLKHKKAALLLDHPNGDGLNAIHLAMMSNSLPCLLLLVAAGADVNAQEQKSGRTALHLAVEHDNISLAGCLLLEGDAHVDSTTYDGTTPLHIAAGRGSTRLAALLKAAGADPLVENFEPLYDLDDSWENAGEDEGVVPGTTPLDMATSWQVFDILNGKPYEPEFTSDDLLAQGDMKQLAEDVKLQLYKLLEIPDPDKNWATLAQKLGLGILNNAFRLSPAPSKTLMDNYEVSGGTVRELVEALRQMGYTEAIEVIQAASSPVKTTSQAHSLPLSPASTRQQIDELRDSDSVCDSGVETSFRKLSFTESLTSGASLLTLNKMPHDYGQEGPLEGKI

Turning to `COP(=S)(OC)SCn1nnc2ccccc2c1=O`, the compound was called inactive in experiment [1], in [2], in experiment [3], in experiment [4], in experiment [5] and in experiment [6]. The outcome in experiment [7] was “inactive”; in [8], “inactive”; with MYC, MYC (gene 4609), “inactive”; in [9], “inactive”; in experiment [10], “inactive”; in [11], “inactive”. In addition, the call in experiment [12], in experiment [13], in [14], in experiment [15], in [16] and in [17] was inactive. In addition, the compound was called inactive in [18].

As to `CCOP(=O)(OCC)Oc1nc(Cl)c(Cl)cc1Cl`, the AC50 in experiment [1] is 60.2 µM (active); in experiment [5], 78.7 µM (active); in experiment [6], 61.5 µM (active); in experiment [7], 87.7 µM (active); with MYC, MYC (gene 4609) it was 49.8 µM (active); in [9], 62.7 µM (active). The AC50 in experiment [10] is 59.6 µM (active); in [11] it was 76.6 µM (active); in experiment [13], 92.2 µM (active); in experiment [16], 49.8 µM (active). Further, the compound was called inactive in experiment [2], in [3], in [4], in experiment [8], in experiment [12] and in experiment [14]. Moreover, the compound was classed as inactive in experiment [15], in experiment [17] and in [18].

On to `COP(=O)(OC)O/C(C)=C/C(=O)N(C)C`, for which the result in [1], in [2], in experiment [3], in [4], in [5] and in [6] was inactive. Moreover, the outcome is “inactive” in experiment [7]; “inactive” in [8]; “inactive” with MYC, MYC (gene 4609); “inactive” in [9]; “inactive” in experiment [10]; “inactive” in experiment [19]. For the same compound, the outcome in [11], in experiment [12], in [13], in experiment [14], in [15] and in [16] was inactive. The compound was called inactive in experiment [17] and in [18].

The record behind these values is PubChem BioAssay (EPA / NIEHS).
